Measured values from the supplement of paper PMC9950053.
Counter-ions that a name gives are not always drawn.

tested on: Danio rerio larvae (5 dpf); experiment: 1-h baseline activity (% time moving, periods 1-6) minus DMSO control (percentage points); higher = more locomotor activity than DMSO larvae; conditions: 10 µM; exposure time: 3 h pre-incubation + 3 h imaging
Method: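 Wild-type 5 dpf zebrafish larvae (n=48 per drug, 96-well plates, 28.5 °C) were exposed to Tocris FDA-approved library compounds at 10 µM (0.1% DMSO) for 3 h before and 3 h during imaging. Images were taken every 6 s during visual (moving coloured lines) and acoustic stimuli, and larvae were tracked with the DeepLabCut-based Z-LaP Tracker. Each behavioural measure is the treated-group mean minus the DMSO vehicle control mean (n=844), in percentage points. This mapping covers compounds with 4-character plate codes.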

Structure (SMILES)	1-h baseline activity
COc1cc2c(cc1OC)C1CC(=O)C(CC(C)C)CN1CC2 (stereo unspecified) [Tetrabenazine]	-0.785
O=c1[nH]c2ccccc2n1C1CCN(CCCC(c2ccc(F)cc2)c2ccc(F)cc2)CC1 [Pimozide]	-18.2
N[C@@H]1C[C@H]1c1ccccc1 [Tranylcypromine hydrochloride]	-14.7
Cc1cccc([C@H](C)c2c[nH]cn2)c1C [Dexmedetomidine hydrochloride]	-27.3
C=C1C[C@@H]2[C@H](CC[C@]3(C)C(=O)CC[C@@H]23)[C@@]2(C)C=CC(=O)C=C12 [Exemestane]	-19.5
CC(C)C[C@H]1C(=O)N2CCC[C@H]2[C@]2(O)O[C@](NC(=O)[C@@H]3C=C4c5cccc6[nH]c(Br)c(c56)C[C@H]4N(C)C3)(C(C)C)C(=O)N12 [Bromocriptine mesylate]	16.1
CN1C[C@H](C(=O)N[C@]2(C)O[C@@]3(O)[C@@H]4CCCN4C(=O)[C@H](Cc4ccccc4)N3C2=O)C[C@@H]2c3cccc4[nH]cc(c34)C[C@H]21 [Dihydroergotamine mesylate]	1.07
C=CCN1C[C@H](C(=O)N(CCCN(C)C)C(=O)NCC)C[C@@H]2c3cccc4[nH]cc(c34)C[C@H]21 [Cabergoline]	-9.92
CCN(C)C(=O)Oc1cccc([C@H](C)N(C)C)c1 [Rivastigmine tartrate]	7.3
CC(O)(CS(=O)(=O)c1ccc(F)cc1)C(=O)Nc1ccc(C#N)c(C(F)(F)F)c1 (stereo unspecified) [Bicalutamide]	3
CC[C@@H](C(N)=O)N1CCCC1=O [Levetiracetam]	5.78
